“And” between values parts separate entries of the source, which are not always exact repeats. Equal entries are not always repeated. The source made the active and inactive calls.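 Rule for the calls: active = response below a set limit, under 55% cells CD8-positive and vesicle-bound, and CD8 cells' 90th-percentile brightness under 279; inactive = the rest.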

The nature of this test: inhibitors of CD8+ T cell-vesicle binding, pilot screen, LFA-1/ICAM-1 modulator project, MLPCN validation set, flow cytometry (AID 2523).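 For vesicle binding response: mean PE anti-B7-1 fluorescence of CD8+ cells relative to row control; 100% = QL9-loaded vesicles with DMSO vehicle in the same plate row.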 The conditions noted are these: 2C mouse CD8+ T cells, at 7 µM, stronger effect = lower value; double positive events: measured here: CD8+/vesicle+ event percentage.
As for `COc1cc(C2NCCc3c2[nH]c2ccccc32)ccc1OC(C)C` (stereo not given), the double positive events is 58.1% and the vesicle binding response was 85.7% (inactive).
For the compound `O=C(CSCc1ccccc1)NCCCN1CCOCC1`, the double positive events is 62.4% and the vesicle binding response is 197% (inactive).
The corresponding values for `O=C(N1CCCCC1)C1(c2ccccc2)CCOCC1` are 57.5% and 213% (inactive).
The corresponding values for `CCCC(=O)O[C@]1(C(=O)COC(C)=O)CC[C@H]2[C@@H]3C[C@H](F)C4=CC(=O)C=C[C@]4(C)[C@@]3(F)[C@@H](O)C[C@@]21C` are 60.2% and 1090% (inactive).
In the same order, the values of `O=c1ccc2c(o1)/C(=C/C=C(Cl)Cl)CCC2` are 56.9% and 236% (inactive).
With `COc1cc(Cc2cnc(N)nc2N)cc(OC)c1OC`, the vesicle binding response is 247% (inactive) and 222% (inactive); the double positive events is 62.8% and 60.9%.
In the case of `O=C(CC(NC(=O)OCc1ccccc1)C(=O)O)OCc1ccccc1` (stereo not given), the vesicle binding response was 160% (inactive) and the double positive events was 63.2%.
`O=c1c(-c2ccccc2)c(O)c2cccc3c2n1CCC3`: the double positive events was 61.2% and the vesicle binding response was 186% (inactive).
The corresponding values for `O=C(O)C1CCN(C(=O)COc2ccc3c4c(c(=O)oc3c2)CCC4)CC1` are 65.1% and 420% (inactive).
In the same order, the values of `CCOC(=O)c1cccc(P(C)(C)=O)c1` are 62% and 67.6% (inactive).
The corresponding values for `O=C(O)c1cc2cc(F)ccc2[nH]1` are 64.7% and 894% (inactive).
For `O=C(O)c1ccccc1C(=O)OCCCCOC(=O)c1ccccc1C(=O)O`, the double positive events worked out at 64.9% and the vesicle binding response was 1380% (inactive).
In the same order, the values of `Cn1nc(-c2ccc(Cl)cc2)nc2c(=O)n(C)c(=O)nc1-2` are 62.1% and 215% (inactive).
Regarding `O=c1[nH]c(=O)n([C@H]2C[C@H](O)[C@@H](CO)O2)cc1C(F)(F)F`, the double positive events was 58.6% and the vesicle binding response was 48.9% (inactive).
In the same order, the values of `COc1ccc(-c2cc(C(=O)N3CCOCC3)c3cc(C)ccc3n2)cc1` are 73.1% and 206% (inactive).
In the same order, the values of `Cc1ccc2c(c1)c1c3n2CCCN(Cc2ccccc2)C3CCC1` (stereo not given) are 77.6% and 490% (inactive).
Regarding `CCCCCCCC(=O)OCC(O)CO` (stereo not given), the double positive events was determined as 60.6% and the vesicle binding response was 45.8% (inactive).
In the same order, the values of `S=C(c1ccc2c(c1)OCO2)N1CCCCC1` are 62.6% and 176% (inactive).
Turning to `COc1cc2cc(C)nc(Cc3cccc4ccccc34)c2cc1OC`, the vesicle binding response was 204% (inactive) and the double positive events was 59.9%.
In the same order, the values of `CCn1cc(C(=O)O)c(=O)c2ccc(C)nc21` are 172% (inactive) and 55.9%.
The corresponding values for `c1coc(-c2nnc3n2C2(CCCC2)Cc2ccccc2-3)c1` are 279% (inactive) and 73.1%.
In the same order, the values of `COc1ccc(Cc2noc(CN(C)CCN3CCc4ccccc4C3)n2)cc1OC` are 232% (inactive) and 65.2%.
Consider `CC1(C)c2ccccc2N2CC(=O)NC21/C=C/c1ccco1` (stereo not given), for which the vesicle binding response is 87.6% (inactive) and the double positive events was found to be 64.1%.
The corresponding values for `CC12CC(c3ccccc3O1)C(C(=O)N1CCOCC1)C(=O)N2` (stereo not given) are 53.4% (inactive) and 60.3%.
`O=C1CC(c2ccc(OCCCCCOc3ccc(C4CC(=O)NC4=O)cc3)cc2)C(=O)N1` (stereo not given): the double positive events was 63.3% and the vesicle binding response was 1500% (inactive).
In the same order, the values of `O=c1[nH]c(=O)n(C2CCCO2)cc1F` (stereo not given) are 60.9% and 137% (inactive).
In the same order, the values of `NC(N)=NC(=O)Cc1c(Cl)cccc1Cl` are 64.6% and 197% (inactive).
In the same order, the values of `CCOC(=O)Cn1c(C)cc(=O)c2ccccc21` are 59.9% and 226% (inactive).
Consider `Cc1ccc(C(=O)Nc2ccccc2C(=O)NC(C(=O)O)C(C)C)cc1` (stereo not given), for which the vesicle binding response is 175% (inactive) and the double positive events is 57.3%.
In the same order, the values of `Cc1cc(O)c2/c(=N\N)c(-c3csc(C)n3)coc2c1` are 96.1% (inactive) and 56.7%.
In the same order, the values of `O=C(CN1C(=O)/C(=C/c2cccc(Br)c2)SC1=S)Nc1cccnc1` are 59.7% (inactive) and 58.9%.
In the case of `COc1ccc2[nH]c(CN3CCN(CC(C)C)C(CCO)C3)c(C)c2c1` (stereo not given), the double positive events came out at 61.7% and the vesicle binding response is 231% (inactive).
With `CC[N+](C)(C)c1cccc(O)c1`, the double positive events was 57.5% and the vesicle binding response is 123% (inactive).
In the same order, the values of `COc1cccc2c(=O)c(C/C=C(/C)Cl)c(C)[nH]c12` are 65.6% and 6720% (inactive).
In the same order, the values of `O=C(N/N=C/c1ccc([N+](=O)[O-])o1)c1ccc(O)cc1` are 47.6% and 209% (inactive).
In the same order, the values of `CC(=O)N1CCn2c3c(c4cc(C)ccc42)CCCC31` (stereo not given) are 62% and 208% (inactive).
Regarding `Cc1ccc(CN2CCN(CCCc3ccccc3)CC2CCO)cc1` (stereo not given), the double positive events worked out at 62.7% and the vesicle binding response was 219% (inactive).
Consider `CCC(C(=O)Nc1ccc2c(c1)OCCO2)c1ccccc1` (stereo not given), for which the vesicle binding response was 143% (inactive) and the double positive events amounted to 58.6%.
With `CN(C)CCC=C1c2ccccc2CCc2ccccc21`, the vesicle binding response is 227% (inactive) and the double positive events stood at 60.1%.
In the same order, the values of `CN(C)c1ccc(CNCCC(Cc2ccccc2)c2ccco2)cc1` (stereo not given) are 31.1% (inactive) and 58.2%.

The values are drawn from PubChem BioAssay.
